# Measurements published in ChEMBL document CHEMBL1201862, “PubChem BioAssay data set” (2004).
# In all, about 400,000 compounds went through this assay and about 2,100 (0.53%) were called active. Another 14% or so got no clear call; they are omitted. The rule behind the calls is not given here. This excerpt belongs to a sample that is enriched for actives.
# Target: Ataxin-2 (Homo sapiens) (UniProt Q99700)
# Experiment: qHTS for Inhibitors of ATXN expression.
# Assay type: functional
# Sequence of Ataxin-2 (Homo sapiens) (Q99700 whole entry): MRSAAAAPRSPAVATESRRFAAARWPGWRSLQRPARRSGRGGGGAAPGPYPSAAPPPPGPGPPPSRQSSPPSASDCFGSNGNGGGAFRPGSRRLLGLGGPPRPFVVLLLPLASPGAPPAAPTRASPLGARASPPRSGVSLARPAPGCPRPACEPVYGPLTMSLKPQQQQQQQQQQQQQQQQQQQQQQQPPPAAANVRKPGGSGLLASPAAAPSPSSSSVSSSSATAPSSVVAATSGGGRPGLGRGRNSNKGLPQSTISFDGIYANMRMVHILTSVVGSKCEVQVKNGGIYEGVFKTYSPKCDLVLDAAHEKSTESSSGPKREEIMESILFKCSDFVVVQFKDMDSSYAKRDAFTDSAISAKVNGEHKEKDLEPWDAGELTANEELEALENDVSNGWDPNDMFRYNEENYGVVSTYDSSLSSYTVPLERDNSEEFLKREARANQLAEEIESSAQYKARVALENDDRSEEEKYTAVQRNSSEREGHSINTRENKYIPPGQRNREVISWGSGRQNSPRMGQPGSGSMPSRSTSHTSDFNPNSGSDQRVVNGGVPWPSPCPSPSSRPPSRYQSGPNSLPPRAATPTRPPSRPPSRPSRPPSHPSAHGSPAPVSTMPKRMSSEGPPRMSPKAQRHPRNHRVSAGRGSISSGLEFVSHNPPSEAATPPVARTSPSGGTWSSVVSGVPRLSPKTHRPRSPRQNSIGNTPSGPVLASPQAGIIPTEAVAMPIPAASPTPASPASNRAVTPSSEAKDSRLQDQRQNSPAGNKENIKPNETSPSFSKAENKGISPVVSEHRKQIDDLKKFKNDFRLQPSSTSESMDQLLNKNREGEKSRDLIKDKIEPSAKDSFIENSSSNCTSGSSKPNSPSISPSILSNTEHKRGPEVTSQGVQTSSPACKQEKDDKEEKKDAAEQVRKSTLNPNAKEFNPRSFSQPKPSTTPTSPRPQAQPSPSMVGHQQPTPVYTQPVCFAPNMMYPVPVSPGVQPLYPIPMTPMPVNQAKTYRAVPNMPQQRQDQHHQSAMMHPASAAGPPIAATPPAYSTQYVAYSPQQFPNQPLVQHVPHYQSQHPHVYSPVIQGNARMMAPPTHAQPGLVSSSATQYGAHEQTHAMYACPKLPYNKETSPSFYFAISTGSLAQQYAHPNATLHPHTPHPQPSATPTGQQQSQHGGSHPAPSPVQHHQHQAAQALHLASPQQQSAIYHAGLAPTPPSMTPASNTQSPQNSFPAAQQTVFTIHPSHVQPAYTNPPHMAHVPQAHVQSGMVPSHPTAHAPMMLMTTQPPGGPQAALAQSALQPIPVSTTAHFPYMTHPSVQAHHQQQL
row,SMILES,Potency
1,CCc1cc(=O)oc2c(C)c3c(cc12)CN(CCc1ccccc1OC)CO3,inactive
2,COc1ccc(CCNC(=O)COC(=O)C2CC2C)cc1OC (stereo not drawn),inactive
3,O=C(CNC(=O)c1ccc(Br)o1)NCC1CCCCC1,inactive
4,COc1ccc(C(CCN(Cc2ccc(OC)c(OC)c2)C(=O)CCl)c2ccccc2)cc1 (stereo not drawn),31.6 µM (active)
5,CN1/C(=C/C=C/c2n(C)c3cc([N+](=O)[O-])c([N+](=O)[O-])cc3[n+]2C)C(C)(C)c2ccccc21,7.94 µM (active)
6,COc1ccccc1CNC(=O)C(C)Sc1ccc(C)cc1 (stereo not drawn),inactive
7,Cc1cc(/C=C2/C(=N)N3C(=NC2=O)SN=C3S(C)(=O)=O)c(C)n1-c1ccccc1,inactive
8,COc1cccc(-c2nnc(NC(=O)c3ccc(Cl)s3)o2)c1,25.1 µM (active)
9,CC1CCCCN1C(=O)COC(=O)c1cc(-c2cccs2)nn1-c1ccccc1 (stereo not drawn),inactive
10,COc1cccc(OC)c1-c1nn2c(-c3cc(-c4ccccc4)[nH]n3)nnc2s1,31.6 µM (active)
11,Cn1cnc([N+](=O)[O-])c1S(=O)(=O)Oc1ccccc1,28.2 µM (active)
12,CC(C)C[C@H]1CN=C(Nc2ccccc2)N1CCCC1CCCCC1,22.4 µM (active)
13,COCCCNC(=O)c1cc2c(=O)n3cccc(C)c3nc2n(C(C)C)c1=N,inactive
14,COc1ccccc1NC(=O)c1sc2nc(-c3ccco3)ccc2c1N,inactive
15,COc1ccc2ccccc2c1/C=N/Nc1cccc(C(=O)O)c1,inactive
16,O=C1NC[C@H](Cc2ccccc2)N(C[C@@H]2CCCN2C[C@H](Cc2ccccc2)N2C[C@H](Cc3ccccc3)N(CC3CCCCC3)C(=O)C2=O)C1=O,39.8 µM (active)
17,COc1ccc(C2=Nc3nc(-c4ccccc4)cn3C(c3ccc(OC)cc3)C2)cc1 (stereo not drawn),inactive
18,COc1ccccc1-c1cc(SC)c(C#N)c(=O)o1,35.5 µM (active)
19,CCN(CC)S(=O)(=O)c1ccc2c(c1)N(CC(=O)NCCCN1CCN(c3cc(Cl)ccc3C)CC1)C(=O)CO2,31.6 µM (active)
20,O=C(NNc1ccccc1Br)C(O)(c1cccc(C(F)(F)F)c1)c1cccc(C(F)(F)F)c1,20 µM (active)
21,COc1ccccc1C1=NC(c2ccccc2)CN1c1ccccc1 (stereo not drawn),inactive
22,COc1ccc(-c2nc(C#N)c(N3CCCCC3)o2)cc1,inactive

row,SMILES,Potency
1,O=C(O)C(=O)/C(=C\c1cccc(Cl)c1)c1ccc2ccccc2n1,inactive
2,C=CCn1c2ccccc2c(=O)c2cc(C#CC[C@@H](C)O)ccc21,inactive
3,O=c1c2ccccc2sn1-c1ccccc1,28.2 µM (active)
4,COc1cc(OC)cc(C(=O)NC(C(=O)NCCc2ccccn2)C(C)C)c1 (stereo not drawn),inactive
5,CN(Cc1ccccc1)C(=O)c1ccc(S(=O)(=O)N(C)c2ccccc2)cc1,inactive
6,Cc1cccc(N2C(=O)c3ccccc3C2=O)n1,inactive
7,COc1cc2ccc(=O)oc2cc1O,inactive
8,Clc1ccc(-n2c(-c3cccc(Br)c3)nc3nc4ccccc4nc32)cc1,inactive
9,COC(=O)CC1C(=O)NCCN1C(=O)CSc1nc2ccccc2c(=O)n1CC(C)C (stereo not drawn),inactive
10,Nc1nc2ccccc2cc1S(=O)(=O)c1ccccc1,inactive
11,CC(=O)Nc1ccc2c3c(cccc13)C(=O)N(c1ccccc1)C2=O,inactive
12,CCOC(=O)Nc1ccc2c(c1)C(=NNC(N)=S)c1ccccc1-2,31.6 µM (active)
13,CC1(C)Cc2c(cnn2-c2cccc(F)c2)C(NC(=O)CSc2ccccn2)C1 (stereo not drawn),inactive
14,N#CCCn1nc(-c2ccc(Br)cc2)cc1Nc1ccccc1NC(=O)C(F)(F)F,inactive
15,CC(C)Cn1c(N)c(C(=O)COC(=O)c2cc3ccccc3cc2O)c(=O)n(C)c1=O,inactive
16,CCOc1cccc2sc(NN)nc12,inactive
17,COc1ccc(Nc2c3c(nc4ccccc24)CCC3)cc1Cl,28.2 µM (active)
18,COc1cccc(C2=CC(c3ccc(OC)c(OC)c3OC)n3ncnc3N2)c1 (stereo not drawn),inactive
19,COc1ccc(-c2noc(CSc3nnc(Cc4ccccc4)n3-c3ccc(F)cc3)n2)cc1,39.8 µM (active)
20,COCCCNc1nc2ccccc2nc1NS(=O)(=O)c1cc(Cl)ccc1Cl,inactive
21,Cn1c(Cl)c(/C=N/OC(=O)C2CC2)c2ccccc21,inactive
22,COc1ccc(Cc2nnc(NC(=O)C3CC(=O)N(c4ccc(OC)cc4)C3)s2)cc1 (stereo not drawn),inactive

row,SMILES,Potency
1,N#C/C(=N/Nc1ccc(OC(F)(F)F)cc1)C(N)=S,10 µM (active)
2,Cc1cccc2cc(C#N)c(NCCNS(=O)(=O)c3ccccc3)nc12,inactive
3,O=C(NCc1ccc(F)cc1)c1ccc(CS(=O)(=O)c2ccc(Br)cc2)o1,inactive
4,COc1ccccc1CC(NC(C)=O)C(=O)NC1CCN(C(=O)NCc2ccccc2)CC1 (stereo not drawn),inactive
5,N#CC1=C(N)Oc2cc(O)ccc2C1c1ccc(Br)s1 (stereo not drawn),inactive
6,CCOC(=O)c1nc(Nc2ccccc2CC)c2ccccc2n1,inactive
7,CCn1c(SCC(=O)Nc2cccc(C)c2)nc2nc3c(cc2c1=O)COC(C)(C)C3,inactive
8,COc1ccccc1C(CNC(=O)C1COc2ccccc2O1)N1CCCC1 (stereo not drawn),inactive
9,Oc1ccc(C2C=C(c3ccc(F)cc3)Nc3ncnn32)cc1 (stereo not drawn),inactive
10,CCCc1nc2ccc(C)cn2c1Cc1ccccc1,22.4 µM (active)
11,COc1ccc(/C=N/NC(=O)c2c(C)nc3ccc(Cl)cn23)cc1OC,inactive
12,Cc1ccc2nc3c(cc(C(=O)NCCCn4ccnc4)n3C)c(=O)n2c1,inactive
13,O=C(Nc1cc(Cl)ccc1N1CCOCC1)c1cc2ccccc2o1,inactive
14,COc1ccc(C2=NN(c3ccccc3)C(c3cn(CCC(=O)O)nc3-c3ccccc3)C2)cc1 (stereo not drawn),inactive
15,COc1ccc(C(c2c(O)ccc3ccccc23)N2CCOCC2)c(OC)c1 (stereo not drawn),15.8 µM (active)
16,O=C(Cn1cc(/C=C\[N+](=O)[O-])c2ccccc21)Nc1ccccc1,35.5 µM (active)
17,O=C1C2C(c3ccccc3)CC=CC2[C@H](c2ccc(C(F)(F)F)cc2)N1Cc1ccccc1 (stereo partly drawn),15.8 µM (active)
18,COc1ccc(CCN(C)C(=O)c2cc(=O)c3ccccc3o2)cc1OC,inactive
19,CCCOC(=O)c1cccc(Nc2nc(-c3cccnc3)nc3ccccc23)c1,35.5 µM (active)
20,Cc1cccc(NS(=O)(=O)c2ccc(C)c(C(=O)NC3CCN(Cc4ccccc4)CC3)c2)c1,inactive
21,COc1ccc(CNCCC(c2ccc3c(c2)OCO3)c2ccccc2OC)cc1 (stereo not drawn),22.4 µM (active)
22,COc1ccccc1NS(=O)(=O)c1cccc(NC(=O)Nc2cccc(Cl)c2)c1,44.7 µM (active)

row,SMILES,Potency
1,COc1ccc(CN2C(=O)c3cccnc3C2=O)cc1S(=O)(=O)N1CCOc2ccc(C)cc21,inactive
2,O=C(O)c1ccccc1N(Cc1ccccc1)C(=O)COc1ccccc1,inactive
3,OCC1(CCc2ccccc2)CCN(Cc2cccn2-c2cccnc2)CC1,inactive
4,COc1cc(C(=O)O/N=C2/C=CC(=O)C(C)=C2C)cc(OC)c1OC,39.8 µM (active)
5,Cc1ccc2nc3c(cc(C(=O)NCCc4ccccc4)c(=N)n3CC3CCCO3)c(=O)n2c1 (stereo not drawn),inactive
6,CC1CC(NC(=O)c2cc3c(=O)n4ccccc4nc3n2C)CC(C)(C)C1 (stereo not drawn),inactive
7,CCc1nnc(NC(=O)CSc2n[nH]c3c4ccccc4nc-3n2)s1,inactive
8,Cc1cccc(CC(=O)N2CCC(N3CCC(C(=O)N4CCOCC4)CC3)CC2)c1,inactive
9,Cc1c(Cl)cccc1NS(=O)(=O)c1cccc2nsnc12,inactive
10,Cc1cc(C)c(C)c(S(=O)(=O)NCc2ccc(C(=O)N3CCN(C)CC3)cc2)c1C,inactive
11,CCc1nc2ccc(C(=O)Nc3ccc(Cl)c(Cl)c3)cn2c1N(C)Cc1ccc(OC)cc1,20 µM (active)
12,CCCc1cc(=O)oc2c(C)c(O)c(CN3CCCCC3)cc12,inactive
13,CC1(C(=O)Nc2cccc3cccnc23)CCN1Cc1ccc(-c2ccccc2)o1 (stereo not drawn),6.31 µM (active)
14,Cc1ccc(C(=O)CSc2nnc(C3CC3)n2C2CC2)s1,inactive
15,CN1CCC(N(C)C(S)=NCCc2ccccc2)CC1,inactive
16,CCCn1nc(NC(=O)c2ccco2)c2cc3ccc(C)cc3nc21,inactive
17,O=C(N/N=C/c1ccc(O)cc1)Nc1cccc2nsnc12,inactive
18,Cc1ccc(O)c(Nc2c3ccccc3nc3ccccc23)c1,inactive
19,Fc1ccc(Br)cc1C1C=C(c2ccc(Br)cc2)Nc2ncnn21 (stereo not drawn),inactive
20,COc1ccc(CN(C)Cc2c(O)ccc3cc(Br)ccc23)cc1OC,inactive
21,COc1ccc(OC)c(NC(=O)COC(=O)c2ccc(OC)c(S(=O)(=O)N3CCOCC3)c2)c1,inactive
22,CN(C)C(=S)N=Nc1[nH]c2ccccc2c1O,1.12 µM (active)

row,SMILES,Potency
1,Cc1nn(Cc2ccccc2)c(Cl)c1/C=N/NC(=O)c1cccnc1,inactive
2,O=C(Cc1cccs1)Nc1ccc(F)c(S(=O)(=O)N2CCOCC2)c1,inactive
3,CCN(CC)c1ccc2c(C)c(CO)c(=O)oc2c1,inactive
4,Cc1ccc(-n2c(=O)c(C#N)cc3c(=O)n4ccccc4nc32)cc1,inactive
5,CCCCCc1c(-c2ccc(OC)cc2)ncn1CCc1ccccc1OC,31.6 µM (active)
6,COc1cccc(C(=O)COC(=O)CCC(=O)c2ccccc2)c1,inactive
7,COc1ccc(OC)c(Nc2nc(-c3ccccc3O)nc3ccccc23)c1,inactive
8,COc1ccccc1[C@H]1C(c2ccc(F)cc2)=NN(c2ccccc2)[C@@H]1CO,inactive
9,Cc1cccc(NC(=O)c2nc[nH]c2C(=O)N[C@@H](C)c2ccccc2)c1,28.2 µM (active)
10,COc1ccc(-c2nc(NC(=O)c3ccc(OCC(=O)Nc4ccc(F)cc4)c(OC)c3)sc2C)cc1,11.2 µM (active)
11,Cc1ccc(C)c(OCCn2nnc3ccccc32)c1,inactive
12,FC(F)(F)c1cc(CCN2C(S)=NC[C@@H]2Cc2ccccc2)cc(C(F)(F)F)c1,39.8 µM (active)
13,COc1ccc(NC(S)=Nc2ccc3nsnc3c2)cc1,inactive
14,COc1cc(/C=C2\CCC/C(=C\c3ccc(O)c(OC)c3)C2=O)ccc1O,35.5 µM (active)
15,OCCCc1nc2n(n1)C(c1ccccc1)C=C(c1ccccc1)N2 (stereo not drawn),inactive
16,NNc1ncnc2sc3c(c12)CCC3,inactive
17,CC(C)(C)c1cc(NC(=O)COC(=O)c2ccccc2)n(-c2ccccc2)n1,inactive
18,COCc1ccc(C(=O)Nc2ccccc2C(=O)NCc2cccnc2)cc1,inactive
19,Cc1cc(NC(=S)NC(=O)c2ccccc2)ccc1-c1cc2ccccc2oc1=O,17.8 µM (active)
20,COCCn1c(N)c(C(=O)NCc2cccs2)c2nc3ccccc3nc21,inactive
